PubChem BioAssay (NCI)
About 79,000 compounds went through this panel and 15% of them were active in at least one assay; those are over-represented in the sample as a whole. Calls of active or inactive are those of the source. No stated cut-off is given here; in the data, active means growth inhibition above about 70%; inactive means the rest.

Legend:
[1] = NCI Yeast Anticancer Drug Screen. Data for the rad50 strain (AID 155);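 further: 0% = growth of vehicle-only cultures of the same strain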; conditions: S. cerevisiae rad50 strain growth inhibition, active compounds read high
Method in brief: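 Vehicle-treated cultures provide the reference for the growth inhibition reported for compound-exposed, repair-deficient yeast.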

[2] = NCI Yeast Anticancer Drug Screen. Data for the mec2-1 strain (AID 157); conditions: S. cerevisiae mec2-1 strain, active compounds read high
Method in brief: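 Cells of the genetically defined mec2-1 yeast strain are incubated with test compound. Inhibition of growth is calculated against vehicle-treated controls.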

[3] = NCI Yeast Anticancer Drug Screen. Data for the sgs1 mgt1 strain (AID 161);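 further: 0% = growth of cultures given vehicle only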; conditions: S. cerevisiae sgs1 mgt1 strain, active compounds read high
Method in brief: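 Inhibition of yeast growth, normalised to vehicle-treated controls, is reported for a strain bearing genetic alterations in DNA damage repair.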

[4] = NCI Yeast Anticancer Drug Screen. Data for the cln2 rad14 strain (AID 165);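 further: 0% = growth equal to vehicle treated cultures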; conditions: S. cerevisiae cln2 rad14 strain, active compounds read high
Method in brief: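 The screen exposed genetically defined yeast (cln2 rad14) to test compounds and scored growth inhibition relative to vehicle-treated controls.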

[5] = NCI Yeast Anticancer Drug Screen. Data for the bub3 strain (AID 167); conditions: S. cerevisiae bub3 mutant strain, active compounds read high
Method in brief: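 Mutant yeast screening strain plus compound; vehicle-treated cultures serve as the 0% inhibition reference.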

[6] = NCI Yeast Anticancer Drug Screen. Data for the mlh1 rad18 strain (AID 175); conditions: S. cerevisiae mlh1 rad18 strain growth inhibition, active compounds read high
Method in brief: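 Compound-treated yeast growth, normalised to vehicle controls. Strain bears defined DNA repair mutations.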

[7] = at 5.0 µM (retest, dose inferred, filed as 0.5)
[8] = at 50.0 µM (retest, dose inferred, filed as 5.0)

Measured: growth inhibition

O=C(NNC(=O)c1cccc(C(=O)NNC(=O)c2ccc(Cl)c(Cl)c2)n1)c1ccc(Cl)c(Cl)c1
active: [4]; [8] 76% | [4]; at 50.0 µM 81.4% | [5]; [8] 80% | [5]; at 50.0 µM 70.2% | [6]; [8] 71%
inactive: [1]; [7] 35% | [1]; [8] 64% | [1]; at 50.0 µM 44.5% | [2]; [7] 37% | [2]; [8] 66% | [2]; at 50.0 µM 45.8% | [3]; [7] 47% | [3]; [8] 62% | [3]; at 50.0 µM 52.7% | [4]; [7] 54% | [5]; [7] 61% | [6]; [7] 49% | [6]; at 50.0 µM 51.4%

O=C(CNC(=O)OCc1ccccc1)Oc1ccc([N+](=O)[O-])cc1
active: [6]; at 50.0 µM 73.7%
inactive: [1]; [7] -9% | [1]; [8] -1% | [1]; at 50.0 µM 22.1% | [2]; [7] -1% | [2]; [8] 38% | [2]; at 50.0 µM 58.4% | [3]; [7] 3% | [3]; [8] 7% | [3]; at 50.0 µM 48.6% | [4]; [7] -42% | [4]; [8] -56% | [4]; at 50.0 µM -60.2% | [5]; [7] -5% | [5]; [8] 0% | [5]; at 50.0 µM 64.2% | [6]; [7] 12% | [6]; [8] 36%

COc1ccc2c(c1)CCC1=C2C=C[P+]1(C)C
inactive: [1]; [7] -4% | [2]; [7] -5% | [3]; [7] -1% | [4]; [7] 4% | [5]; [7] -2% | [6]; [7] -2%
active: [1]; [8] 98% | [1]; at 50.0 µM 99.5% | [2]; [8] 96% | [2]; at 50.0 µM 99.7% | [3]; [8] 100% | [3]; at 50.0 µM 99.7% | [4]; [8] 71% | [4]; at 50.0 µM 94.6% | [5]; [8] 97% | [5]; at 50.0 µM 99.7% | [6]; [8] 99% | [6]; at 50.0 µM 99.5%

NC(=O)c1nnn(Cc2cc(Cl)c(C(=O)c3ccc(Cl)cc3)c(Cl)c2)c1N
inactive: [1]; [7] 2% | [1]; at 50.0 µM 57.2% | [2]; [7] 3% | [3]; [7] 2% | [3]; at 50.0 µM 50.3% | [4]; [7] 1% | [5]; [7] 5% | [6]; [7] 13%
active: [1]; [8] 98% | [2]; [8] 99% | [2]; at 50.0 µM 98.9% | [3]; [8] 99% | [4]; [8] 98% | [4]; at 50.0 µM 98.6% | [5]; [8] 99% | [5]; at 50.0 µM 98.8% | [6]; [8] 94% | [6]; at 50.0 µM 98.8%

S=c1[nH]c2ccc(Cl)cc2s1
active: [1]; at 50.0 µM 72.9% | [3]; [8] 92% | [3]; at 50.0 µM 82.2% | [4]; at 50.0 µM 83.8% | [5]; [8] 77% | [6]; [8] 91% | [6]; at 50.0 µM 87.2%
inactive: [1]; [7] -22% | [1]; [8] 54% | [2]; [7] -2% | [2]; [8] 69% | [2]; at 50.0 µM 65.8% | [3]; [7] -13% | [4]; [7] -60% | [4]; [8] 31% | [5]; [7] -19% | [5]; at 50.0 µM 42% | [6]; [7] -19%

COC1/C=C/OC2(C)Oc3c(C)c(OC(C)=O)c4c(c3C2=O)C(=O)C=C(NC(=O)/C(C)=C\C=C\C(C)C(O)C(C)C(O)C(C)C(OC(C)=O)C1C)C4=O (stereo not given)
active: [1]; [8] 70% | [2]; [8] 87% | [4]; [8] 96% | [5]; [8] 85% | [6]; [8] 90%
inactive: [1]; [7] 6% | [1]; at 50.0 µM 53.4% | [2]; [7] -44% | [2]; at 50.0 µM 50% | [3]; [7] 1% | [3]; [8] 52% | [3]; at 50.0 µM 6% | [4]; [7] 3% | [4]; at 50.0 µM 69.8% | [5]; [7] 0% | [5]; at 50.0 µM 42.6% | [6]; [7] 5% | [6]; at 50.0 µM 46.5%

CCC(=O)N1c2ccccc2CC1c1c[nH]c2ccccc12 (stereo not given)
active: [1]; [8] 98% | [1]; at 50.0 µM 95.2% | [2]; [8] 98% | [3]; [8] 98% | [3]; at 50.0 µM 77.4% | [4]; [8] 99% | [4]; at 50.0 µM 74.5% | [5]; [8] 78% | [6]; [8] 98% | [6]; at 50.0 µM 93.3%
inactive: [1]; [7] -4% | [2]; [7] -10% | [2]; at 50.0 µM 30.8% | [3]; [7] -3% | [4]; [7] -56% | [5]; [7] -10% | [5]; at 50.0 µM 8.15% | [6]; [7] 1%

O=C1NC(c2cccc3ccccc23)Nc2ccc(Cl)cc21 (stereo not given)
active: [1]; [8] 95% | [1]; at 50.0 µM 74% | [2]; [8] 96% | [2]; at 50.0 µM 84.8% | [3]; [8] 97% | [3]; at 50.0 µM 83% | [4]; [8] 85% | [5]; [8] 96% | [5]; at 50.0 µM 80.6% | [6]; [8] 94% | [6]; at 50.0 µM 77.2%
inactive: [1]; [7] 18% | [2]; [7] 10% | [3]; [7] 5% | [4]; [7] 12% | [4]; at 50.0 µM 56.3% | [5]; [7] 1% | [6]; [7] 20%

CC(=O)OCC(=O)[C@@]1(O)CC[C@H]2[C@@H]3CCC4=CC(=O)C=C[C@]4(C)[C@@]3(F)[C@@H](O)C[C@@]21C
active: [6]; [8] 71%
inactive: [1]; [7] -27% | [1]; [8] 41% | [1]; at 50.0 µM 0.4% | [2]; [7] 1% | [2]; [8] 16% | [2]; at 50.0 µM -2.8% | [3]; [7] -4% | [3]; [8] 59% | [3]; at 50.0 µM 17.4% | [4]; [7] -6% | [4]; [8] 5% | [4]; at 50.0 µM 66.2% | [5]; [7] -2% | [5]; [8] 51% | [5]; at 50.0 µM 17.6% | [6]; [7] -3% | [6]; at 50.0 µM 15.6%

Cc1ccc(/C=C2\CN(C)CC3=C2NC(=S)NC3c2ccc(C)cc2)cc1 (stereo not given)
inactive: [1]; [7] 31% | [1]; [8] 40% | [1]; at 50.0 µM 30.2% | [2]; [7] 18% | [2]; [8] 54% | [2]; at 50.0 µM 4.2% | [3]; [7] -31% | [3]; [8] 21% | [3]; at 50.0 µM 30.6% | [4]; [7] 18% | [4]; [8] 33% | [4]; at 50.0 µM 16.7% | [5]; [7] -10% | [5]; [8] 44% | [5]; at 50.0 µM 20.1% | [6]; [7] 26% | [6]; [8] 48% | [6]; at 50.0 µM 58.3%
